Compound activity as filed in PubChem.
Shown are actives, neighbours in structure and some others; about 21% of the full set was active somewhere.
ELG1 repair inh: blocks ELG1-dependent DNA repair in HEK293T cells | 330,000 tested, 2.3% active | HEK293T ELG1-luciferase reporter, luminescence, 16 h; DNA damage induced by 5-fluorouridine | Potency, µM (series often up to 46.1 µM), inactives show top-dose activity change, negative = inhibition, hits mostly inhibitors; note: potency is the fitted concentration of half-maximal effect; nearly all actives have a fitted effect of over 55% in size
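Cells (2,000 per well) received 5-fluorouridine plus test compound or DMSO and were incubated 16 hr at 37 °C, 5% CO2. Luciferase activity was read by luminescence 30 min after ONE-Glo addition; signal suppression marked inhibition of damage-induced ELG1 function.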
RORgamma inh: inhibitors of mouse ROR gamma transcriptional activity. P51450. Drosophila S2 Gal4-RORgamma UAS-luciferase reporter, 20 h. Potency, µM (highest dose often 53.6 µM), inactives show top-dose activity change, negative = inhibition, usual class: inhibitors. 310,000 tested, 5.4% active. AID 2551; note: potency is the fitted concentration of half-maximal effect; nearly all actives have a fitted effect of over 60% in size
Target sequence (P51450 whole entry, looked up, the tested form may be a part): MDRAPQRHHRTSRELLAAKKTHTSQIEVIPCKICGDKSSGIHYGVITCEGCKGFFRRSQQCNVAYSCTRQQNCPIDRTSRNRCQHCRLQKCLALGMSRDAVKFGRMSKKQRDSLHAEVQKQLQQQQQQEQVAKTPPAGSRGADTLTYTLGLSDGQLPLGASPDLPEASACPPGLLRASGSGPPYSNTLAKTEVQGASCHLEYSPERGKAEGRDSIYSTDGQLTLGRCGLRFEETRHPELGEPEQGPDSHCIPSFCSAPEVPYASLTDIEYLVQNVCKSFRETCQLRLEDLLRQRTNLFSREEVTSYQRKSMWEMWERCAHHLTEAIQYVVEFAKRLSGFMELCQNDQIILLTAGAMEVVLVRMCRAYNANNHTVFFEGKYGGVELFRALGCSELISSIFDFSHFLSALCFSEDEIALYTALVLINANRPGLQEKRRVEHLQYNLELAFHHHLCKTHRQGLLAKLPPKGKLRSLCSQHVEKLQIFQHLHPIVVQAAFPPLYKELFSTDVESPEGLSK
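Luminescence from a UAS-regulated Photinus luciferase reporter in stably transfected Drosophila Schneider cells is measured; decreased signal marks ROR gamma inhibition. Fusion expression is induced by 700 uM copper sulfate for 20 hr.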
TDP1 cell CPT: DT40-hTDP1 cell growth loss with CPT; Potency, µM (doses to about 46.2 µM), without a hit: top-dose activity change, negative = growth inhibition, usual class: inhibitors; chicken DT40 Tdp1-/-;hTDP1 cells + 20 nM CPT, ATP luminescence, 48 h; 420,000 tested, 12% active; note: potency is the fitted concentration of half-maximal effect; nearly all actives have a fitted effect of over 55% in size
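Chicken DT40 Tdp1-/- cells stably complemented with human TDP1 were seeded at 400 cells/well in medium containing 20 nM camptothecin, exposed to pin-transferred compounds, and grown at 37 °C for at least 48 hr. Viability was read as ATP luminescence.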
Gal4-VP16 FLuc: counter-screen for ROR gamma inhibitors: Gal4-VP16 reporter; Drosophila S2 Gal4-VP16 UAS-luciferase, luminescence, 20 h; Potency, µM (top dose mostly 53.6 µM), inactives show top-dose activity, negative = inhibition, actives largely listed as inhibitors; 310,000 tested, 3.5% active;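 note: Gal4-VP16 expression switched on by copper sulfate through the metallothionein promoter; potency is the fitted concentration of half-maximal effect; nearly all actives have a fitted effect of over 50% in size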
DT40 TDP1 no CPT: qHTS for Inhibitors of human tyrosyl-DNA phosphodiesterase 1 (TDP1): qHTS in cells in absence of CPT; DT40 Tdp1-/- hTDP1 cells, no CPT, ATP luminescence, 48 h; Potency, µM (series often up to 46.2 µM), inactives show at the top dose activity change, negative = growth inhibition, usual class: inhibitors; 420,000 tested, 15% active; note: potency is the fitted concentration of half-maximal effect; nearly all actives have a fitted effect of over 55% in size
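A cellular qHTS used chicken DT40 cells lacking endogenous Tdp1 but carrying stably transfected human TDP1. Compounds were applied without camptothecin, and cell growth kinetics were judged by ATP-dependent luminescence after ≥48 hr.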
IL-1B inflam inh: inhibitors of inflammasome signaling (IL-1 beta secretion); AID 743279; activity change, % at 57.5 µM; THP-1 LPS/ATP IL-1B secretion, AlphaLISA, 16 h; active compounds read low; 360,000 tested, 4.7% active; in the data active = activity change below about -50%; inconclusive = mostly about -30% to -49%
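THP-1 cells pretreated 1 hr with compounds (up to 57.5 uM final), then stimulated with LPS (250 ng/mL final) plus ATP (1.25 mM final); secreted IL-1B measured by AlphaLISA after 16 hr, decreased signal indicating inhibition.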
* marks the source's active call; other numbers are inactive results; ? = inconclusive; / = no result given; [ ] = dose if it differs, or a comment. Unless noted, calls come from the whole dose curve; as a rule, active = well fitted curve in the direction sought with a large enough effect; inconclusive = small, poorly fitted or top-dose-only effect, or another doubt; inactive = no such curve, though single readings can be large; an effect the other way counts as inactive or inconclusive. % is set by controls: 0 for no effect and ±100 for the full control effect.

SMILES	ELG1 repair inh	RORgamma inh	TDP1 cell CPT	Gal4-VP16 FLuc	DT40 TDP1 no CPT	IL-1B inflam inh
Cc1ccc(NC(=O)COc2ccccc2C#N)cc1S(=O)(=O)N1CCCCCC1	?	/	?	/	?	-2
CC1CCCC(NC(=O)CCN2C(=O)COc3ccccc32)C1C (stereo not given)	/	/	-13%	/	-10%	-6
COCCN(Cc1nc2ccccc2c(=O)[nH]1)C(=O)COc1c(C)cc(Cl)cc1C	-23%	/	?	/	?	-19
COc1cccc(CNC(=O)[C@H](C)NC(=O)N2CC(=O)Nc3ccccc32)c1	/	/	19%	/	-19%	-3
COC(=O)C1=CN(c2ccc(Oc3ccccc3)cc2)C(N)=C(C#N)C1c1cccc(OC)c1OC (stereo not given)	/	/	15µM*	/	13µM*	35
Cn1nnnc1NN=Cc1ccccc1	/	/	2%	/	11%	-16
COC(=O)N/N=C/c1cn(Cc2ccccc2F)c2ccccc12	21µM*	29%	-3%	-2%	?	-75*
COc1cc(C2/C(=C(\O)c3ccc4c(c3)CC(C)O4)C(=O)C(=O)N2CCCn2ccnc2)cc(OC)c1OC (stereo not given)	15%	-13%	12%	-13%	-20%	11
CCCN1CCN(CCCNC(=O)c2ccc(CS(=O)c3ccccc3C)o2)CC1 (stereo not given)	16%	-6%	-3%	-3%	-4%	-10
CCc1ccc(NS(=O)(=O)c2cc(Br)cc3c2N(C(C)=O)CC3)cc1	/	/	-1%	/	-13%	/
COC(=O)CSC1=C(C#N)C(c2cccc(F)c2)CC(=O)N1 (stereo not given)	-6%	-2%	?	-5%	23µM*	53
C=C(C)COc1ccc(-c2ncncc2-c2ccccc2OC)c(O)c1	-14%	-44%	?	?	?	-16
CC(=O)Nc1ccc(CNc2nc(NC(C)C)nc3cc(-c4ccccc4)sc23)cc1	/	/	3.7µM*	/	4.1µM*	-114*
C[C@H](CO)N1C[C@H](C)[C@@H](CN(C)S(=O)(=O)c2ccc(F)cc2)Oc2ccc(NC(=O)Cc3ccccc3)cc2C1=O	-11%	/	?	/	?	-8
Cc1ccc(CSc2nnc(-c3cccc(S(=O)(=O)N4CCOCC4)c3)n2C2CCCC2)cc1	?	44%	15µM*	-20%	12µM*	-55*
COc1ccc(CCNC(=O)c2ccc(-n3c(C)cc4c3CCC(C)C4)cc2)cc1OC (stereo not given)	/	/	?	/	21µM*	/
O=C(COC(=O)/C=C/c1ccc(S(=O)(=O)N2CCOCC2)cc1)NCc1ccc(Cl)cc1	8%	20%	?	-13%[10 µM]	26µM*	4
CCCN(CCC)S(=O)(=O)c1ccc(C(=O)N2CCC(=O)c3ccccc32)cc1	?	17%	?	-9%	23µM*	19
CCOc1cc2[nH]c(=O)n(CCCN3CCN(c4ccc(OC)cc4)CC3)c(=O)c2cc1OCC	-29%	2%	?	1%	?	-14
COc1ccc2c(c1)-c1nc(-n3ncc(C(=O)NCc4cccc(C)n4)c3C3CC3)ncc1CC2	/	/	1%[9.04 µM]	/	-16%	/
CCCCOc1cccc(NC(=O)c2cccc(C(=O)Nc3cccc(OCCCC)c3)c2)c1	/	/	18µM*	/	7.3µM*	/
CCCN1CNc2c(c(=O)[nH]c(=S)n2CCc2cccc(OC)c2OC)C1	/	/	-15%	/	-29%	/
Cc1nc(CC(=O)Nc2cc(Cl)ccc2C)cs1	/	/	-1%	/	-5%	/
COCCCn1c2nc3ccccc3nc2c2c(=O)n(Cc3ccc(Cl)cc3)cnc21	-13%	-25%	?	-11%	18µM*	-15
CCc1ccc(S(=O)(=O)c2nnn(-c3cccc(C)c3)c2N)cc1	/	/	21µM*	/	15µM*	/
SMILES	ELG1 repair inh	RORgamma inh	TDP1 cell CPT	Gal4-VP16 FLuc	DT40 TDP1 no CPT	IL-1B inflam inh
Cc1ccc(-c2c(C)cc3oc(=O)cc(-c4ccccc4)c3c2C)cc1	13%	15%	?	3%	23µM*	40
CN(C)c1ncnc2c1ncn2[C@H]1CN(C2CCCC2)C[C@@H](CO)O1	/	/	-6%	/	-14%	9
O=C(NN1CCN(Cc2ccccc2Cl)CC1)c1ccc(Cl)cc1	?	2%	?	0%	12µM*	7
CCOc1ccc(OCc2ccc(C(=O)N(CC)CC)cc2)cc1	?	6%	?	?	15µM*	0
Cc1ccccc1-c1noc(CSc2nc(-c3ccc(F)cc3)cc(=O)[nH]2)n1	/	/	-16%	/	0%	/
CC1=C(C(=O)N(C(C)C)C(C)C)CC(CC(=O)NCCN2CCOCC2)C(=O)N1Cc1ccc(C(C)(C)C)cc1 (stereo not given)	/	/	?	/	18µM*	?
CCCS(=O)(=O)NC(=O)C1(C)CCN(C(=O)c2ccco2)C1 (stereo not given)	/	/	-1%	/	0%	21
CCC(C)NC(=O)C1CCC(CNS(=O)(=O)c2ccc3c(c2)CC(C)N3C(=O)C2CC2)CC1 (stereo not given)	1%	16%	?	-11%	?	?
Cc1ccc(S(=O)(=O)N(Cc2cccc(F)c2)C(=O)N2CCN(C)CC2)cc1	21%	/	-2%	/	-6%	17
COc1cc(N(C)C)c(OC)cc1/C=C/c1ccnc2ccccc12	/	/	10µM*	/	10µM*	/
CC(C)c1ccccc1N=C1SCCCN1C(=O)c1cccc(N2C(=O)CCC2=O)c1	0%	/	0%	/	-1%	3
COc1ccccc1CNC(=O)CSc1ncc2c(n1)-c1ccccc1N(Cc1ccc(C)cc1)S2(=O)=O	/	/	?	/	12µM*	/
CC(C)c1nn2c(=O)cc(COC(=O)c3ccc(NC(=O)COc4ccccc4)cc3)nc2s1	/	/	3%	/	-30%	/
Cc1cc(C)nc(SCC(=O)NNS(=O)(=O)c2ccc(C#N)cc2)n1	0%	/	-19%	/	-6%	10
CCCC(=O)Nc1cccc(-c2cn3c(C)csc3n2)c1	/	/	-26%	/	?	/
CCOc1ccccc1CNC(=O)c1ccc(N2Cc3ccccc3Oc3ncccc32)s1	/	/	?	/	15µM*	/
COc1ncnc(-c2ccccc2)c1-c1ccccc1	/	/	?	/	15µM*	10
COc1cc(CN2CCN(Cc3c[nH]c4ccccc34)CC2CCO)cc(OC)c1 (stereo not given)	0%	-4%	13µM*	-5%	?	-23
Cn1c(=O)c2cc(NC(=S)NC3CCCCC3)ccc2n1Cc1ccc(Cl)cc1	/	/	?	/	23µM*	-57*
